# TbREL1 inh: TbREL1 inhibition, primary screen; P86926; 0.49% of 89,000 active; TbREL1 RNA ligation, FRET fluorescence; inhibition, % at 9.66 µM; AID 1117264;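 active means inhibition above the mean inhibition across all screened compounds plus 3 SD, cut at about 11% in these data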
# Target sequence (P86926 whole entry, looked up): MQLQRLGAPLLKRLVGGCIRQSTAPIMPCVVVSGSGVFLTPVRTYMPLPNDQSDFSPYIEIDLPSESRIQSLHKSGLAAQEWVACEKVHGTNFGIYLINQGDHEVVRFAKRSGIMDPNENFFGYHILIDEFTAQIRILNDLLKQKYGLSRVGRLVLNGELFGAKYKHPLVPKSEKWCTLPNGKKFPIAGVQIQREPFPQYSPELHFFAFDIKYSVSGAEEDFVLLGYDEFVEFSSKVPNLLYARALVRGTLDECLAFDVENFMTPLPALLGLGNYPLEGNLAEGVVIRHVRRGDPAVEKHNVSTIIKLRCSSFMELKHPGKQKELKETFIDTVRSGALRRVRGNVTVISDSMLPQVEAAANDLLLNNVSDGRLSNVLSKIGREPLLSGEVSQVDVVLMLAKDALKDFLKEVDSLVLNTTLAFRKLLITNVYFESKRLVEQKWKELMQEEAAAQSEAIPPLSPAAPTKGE
# TbREL1 confirm: TbREL1 inhibition, confirmation; shares compounds with TbREL1 inh; TbREL1 RNA ligation, FRET fluorescence; inhibition, % at 9.66 µM; 37% of 390 active; AID 1117282;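 active means mean inhibition across replicates above a set limit taken from the earlier primary screen, cut at about 11% in these data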
# A number is an active result; - = inactive. The entries come from a sample that favours hits as a whole.
SMILES,TbREL1 inh,others
COC(=O)C1=C(C)N(Cc2cccc(C(F)(F)F)c2)C(=NCc2ccc(C(F)(F)F)cc2)NC1c1ccccc1C(F)(F)F (configuration not stated),18.2,TbREL1 confirm=22.2
Nn1c(SCC(=O)Nc2cccc3ccccc23)nnc1-c1cc(-c2ccccc2)n[nH]1,-,
COc1ccccc1C(=O)NCC(=O)NNC(=O)c1cccs1,-,
O=C(Cn1nnc(-c2ccc(N3CCOCC3)cc2)n1)c1ccccc1,-,
O=C(OCc1ccccc1)[C@H](Cc1ccccc1)NC(=O)[C@@H]1CC=C[C@@H]2CCN(CCc3ccccc3)C(=O)[C@@H]21,-,
COC(=O)[C@H](Cc1ccc(O)cc1)NC(=O)Cn1ccc(NC(=O)OCc2ccccc2)nc1=O,-,
O=C(c1sc2cc([N+](=O)[O-])ccc2c1Cl)N1CCCCC1,-,
Oc1ccc(CNc2ccccc2Br)c2cccnc12,14.2,TbREL1 confirm=-
CC(C)c1ccc(NC(=O)Nc2nc(C(N)CCc3ccccc3)cs2)cc1 (configuration not stated),-,
COC(=O)C1=C(C)N(C)C(=NCc2ccccc2C(F)(F)F)NC1c1cccc(F)c1 (configuration not stated),13.4,TbREL1 confirm=17.6
O=C(C1CCCN1S(=O)(=O)c1ccc(Cl)s1)N1CCN(c2ccccc2)CC1 (configuration not stated),-,
Oc1ccccc1/C=N/Nc1cc(N2CCCC2)nc(N2CCCC2)n1,19,TbREL1 confirm=38
C[C@H]1[C@@H](OC(=O)Nc2ccc(Br)cc2)CC[C@@]23CCCN2C(=O)CCC[C@@H]13,-,
Cc1ccc(O)c(NC(=O)c2cccc(S(=O)(=O)N3CCCCC3)c2)c1,-,
CC(=O)NCCNC(=O)C1(C)Cc2c(-c3cccc(C(N)=O)c3)ccnc2O1 (configuration not stated),14,TbREL1 confirm=-
Oc1ccc(CNc2cccc(F)c2)c2cccnc12,-,
COc1ccccc1/C=C/C(=O)NNC(=O)c1cccs1,11,TbREL1 confirm=-
COc1ccc(F)c(-c2nc(CN3CCN(C(=O)c4ccco4)CC3)c(C)o2)c1,-,
CN1CC(O)([C@H](Cc2ccccc2)NC(=O)OC(C)(C)C)OCC1C(=O)NCc1cccc2ccccc12 (some centres not stated),11,TbREL1 confirm=-
COC(=O)C1=C(C)N(CC(C)C)C(=S)NC1c1cccc(F)c1 (configuration not stated),-,
O=C(CSc1nc2ccccc2n1CCc1ccccc1)c1ccc(O)c(O)c1,-,
Cc1c(C(=O)NCc2ccccc2C(F)(F)F)sc(=O)n1Cc1cccc(C(F)(F)F)c1,-,
COc1cccc(C(=O)Nc2ccc(F)c(F)c2F)c1,-,
NCCC(=O)Nc1ccc(Cl)cc1C(=O)c1ccc[nH]1,-,
CN(C)S(=O)(=O)c1cccc(C(=O)N/N=C\c2ccccc2[N+](=O)[O-])c1,-,
SMILES,TbREL1 inh,others
CCCN(CC1CC1)C(=O)CN1C(=O)C2CCCCN2C(=O)c2ccccc21 (configuration not stated),-,
O=C(CSc1nnc(-c2ccccc2F)n1-c1ccccc1)c1ccc2ccccc2c1,-,
COC(=O)C1=C(C)N(C)C(=NCC2CC2)NC1c1ccccc1C(F)(F)F (configuration not stated),-,
C[C@@H]1[C@@H](c2ccccc2)OC(O)([C@H](Cc2ccccc2)NC(=O)OC(C)(C)C)CN1C (some centres not stated),-,
O=C(c1ccc(F)cc1)C1CCN(c2ncnc3sccc23)CC1,-,
CCC[C@H]1[C@@H](NC(=O)Nc2ccc3c(c2)OCO3)CC[C@@]23CCCN2C(=O)CCC[C@@H]13,-,
COc1cc(NC(=O)c2cnc(N)s2)cc(C(=O)Nc2cccc(C(F)(F)F)c2)c1,31.7,TbREL1 confirm=20.8
Cc1cn(CC(=O)N[C@H](C)c2cccc3ccccc23)c(=O)[nH]c1=O,-,
CC1CCN(CCCNS(=O)(=O)c2cc3c(cc2Br)CCN3C(=O)C2CC2)CC1,-,
COC(=O)C(Cc1ccc(O)cc1)NC(=O)Cn1cc(C)c(=O)[nH]c1=O (configuration not stated),11,TbREL1 confirm=-
COc1ccc([C@H]2OC(=O)C[C@H]2C(=O)N2CCCCC2)cc1OC,-,
O=C(NCCCc1ccccc1)[C@H](Cc1c[nH]c2ccccc12)NC1(C(=O)NCCc2c[nH]c3ccccc23)CCC1,-,
COC(=O)C1=C(C)N(C)C(=NCc2cccc(C(F)(F)F)c2)NC1c1ccccc1C(F)(F)F (configuration not stated),-,
CNC(C#Cc1ccccc1)c1ccccc1C(F)(F)F (configuration not stated),-,
CCN=C1NC(c2ccccc2C(F)(F)F)C(C(=O)OC)=C(C)N1Cc1ccc(C(F)(F)F)cc1 (configuration not stated),12.3,TbREL1 confirm=17.1
COC[C@@H]1CCCN1c1cccc2c1S(=O)(=O)N1CC[C@H](C1)O2,-,
Cn1c(CNc2ccccc2F)nc2ccccc21,-,
Cc1ccc(C(C)C)c(OCCNS(C)(=O)=O)c1,-,
COC(=O)C1=C(C)N(Cc2ccccc2)C(=O)N[C@H]1c1cccs1,-,
CC(C)(C)c1ccc(-c2nnc3n2N=C(c2ccc(-c4ccccc4)cc2)CS3)cc1,-,
COc1ccccc1NC(=O)c1cccs1,-,
CC(C)CN(CC(C)C)C(=O)c1cn(C(C)c2ccccc2)nn1 (configuration not stated),-,
COC(=O)N[C@H](C(=O)N[C@@H](Cc1ccccc1)[C@@H](O)CN(Cc1ccc(-c2ccccn2)cc1)NC(=O)[C@@H](NC(=O)OC)C(C)(C)C)C(C)(C)C,-,
O=C(CSc1nc2ccccc2nc1N1CCOCC1)NCc1ccc(Cl)cc1Cl,-,
COc1ccc2c(c1)N=CN1CCc3c([nH]c4ccccc34)C3=NCC[C@@]321,-,
SMILES,TbREL1 inh,others
CC(=O)N1CCN(c2nc(-c3ccco3)c3c(c2C#N)CC(C)(C)SC3)CC1,-,
O=C(Nc1ccccn1)c1cc2cc([N+](=O)[O-])ccc2s1,-,
O=C(C1CCCN(S(=O)(=O)c2cccs2)C1)N1CCN(Cc2ccccc2)CC1 (configuration not stated),-,
CCC(C)N(C(C)CC)S(=O)(=O)c1ccc2[nH]c(=O)oc2c1 (configuration not stated),-,
COC(=O)c1sccc1NC(=O)c1cccc(OC)c1,50,TbREL1 confirm=-
O=C(Nc1ccccc1C(F)(F)F)OC1CC2CC1[C@H]1CCCCN1C2 (some centres not stated),-,
Oc1ccc(CNc2ccc(C(F)(F)F)cc2F)c2cccnc12,12.6,TbREL1 confirm=-
O=C(CSc1nnc(-c2ccccc2)n1-c1ccc(Cl)cc1)c1ccc(F)cc1,-,
COc1ccc(N2C[C@@]3(O)CC[C@@H](O)[C@@H](OC)[C@@H]3[C@@](C)(O)[C@@H]2CC=C(C)C)cc1,-,
CCOC(=O)[C@]12CCCC3=C1N(CCC3)C(=O)[C@@H](CC(=O)NCC1CCCCC1)C2,-,
O=C(C1CCN(c2ncnc3c2sc2cccc(F)c23)CC1)N1CCN(Cc2ccccc2)CC1,-,
Cc1onc(-c2c(F)cccc2Cl)c1C(=O)Nc1cc(S(=O)(=O)N2CCCCC2)ccc1O,22.5,TbREL1 confirm=-
CC(=O)NS(=O)(=O)c1ccc(NC(=O)/C=C/c2ccco2)cc1,14.8,TbREL1 confirm=12.3
COC(=O)C1=C(C)N(Cc2cccc(C(F)(F)F)c2)C(=NCc2ccccc2C(F)(F)F)NC1c1cccc(F)c1 (configuration not stated),15.2,TbREL1 confirm=21.9
Cc1[nH]c2ccccc2c1C(=O)COC(=O)Cn1c(C)nc2ccccc21,-,
c1ccc(CCNCCOc2ccccc2)cc1,-,
